Tests used:
Test in all cases: DAPPL (digital affinity profiling via proximity ligation, sequencing); 10 mM Tris-HCl pH 7.5, 50 mM NaCl, 1 mM DTT, 4% glycerol, room temperature, 30 min; GST-TFs on glutathione beads, 16-mer random dsDNA library, 0.1% formaldehyde crosslink after washing; high values mean tight binding
Conditions in all cases: protein: recombinant; tags: N-terminal GST; dsDNA, one strand shown
FLI1 = target: T1, FLI1 (Homo sapiens, UniProt Q01543 1-452)
T1 sequence: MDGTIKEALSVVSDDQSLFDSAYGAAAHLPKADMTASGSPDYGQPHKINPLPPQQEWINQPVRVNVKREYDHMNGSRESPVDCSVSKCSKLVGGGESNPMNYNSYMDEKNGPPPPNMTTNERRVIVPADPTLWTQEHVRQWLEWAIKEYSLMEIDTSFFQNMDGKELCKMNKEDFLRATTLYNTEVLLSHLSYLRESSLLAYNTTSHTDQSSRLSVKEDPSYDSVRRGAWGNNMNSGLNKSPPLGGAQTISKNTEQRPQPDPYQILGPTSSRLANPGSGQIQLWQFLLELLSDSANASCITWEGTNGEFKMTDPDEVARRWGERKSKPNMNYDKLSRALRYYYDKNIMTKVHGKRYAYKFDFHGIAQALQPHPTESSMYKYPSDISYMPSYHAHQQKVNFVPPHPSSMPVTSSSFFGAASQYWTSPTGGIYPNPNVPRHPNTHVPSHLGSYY
In short: (§1)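 Sequencing on an Illumina NextSeq500 followed washing, crosslinking with 0.1% formaldehyde, proximity ligation (BsaI/T4 ligase, 1 h, 37 °C) and PCR amplification of pools that had been incubated for 30 min at room temperature with 200 nmole of a random double-stranded 16-mer DNA library in Tris/NaCl/DTT/glycerol buffer. Each pool held DNA-barcoded human transcription factors, expressed in yeast as GST fusions and captured on glutathione beads, plus a tag-only sample. Binding signal is a hexamer's read frequency for a factor divided by its frequency in the tag-only sample.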

ELK1 = target: T2, ELK1 (Homo sapiens, UniProt P19419 1-428)
T2 sequence: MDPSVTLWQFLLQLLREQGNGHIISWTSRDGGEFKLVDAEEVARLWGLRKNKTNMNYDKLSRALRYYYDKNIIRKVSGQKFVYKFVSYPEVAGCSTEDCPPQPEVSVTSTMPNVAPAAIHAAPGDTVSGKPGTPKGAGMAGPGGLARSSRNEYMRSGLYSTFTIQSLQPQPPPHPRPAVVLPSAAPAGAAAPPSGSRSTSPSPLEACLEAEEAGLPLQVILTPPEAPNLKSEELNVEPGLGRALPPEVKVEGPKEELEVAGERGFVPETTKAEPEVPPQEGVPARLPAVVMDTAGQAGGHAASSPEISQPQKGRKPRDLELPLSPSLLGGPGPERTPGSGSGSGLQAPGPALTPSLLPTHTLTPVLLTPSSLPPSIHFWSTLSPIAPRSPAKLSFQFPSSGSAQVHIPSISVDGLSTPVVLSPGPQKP
In short: as §1

GABPA = target: T3, GABPA (Homo sapiens, UniProt Q06546 1-454)
T3 sequence: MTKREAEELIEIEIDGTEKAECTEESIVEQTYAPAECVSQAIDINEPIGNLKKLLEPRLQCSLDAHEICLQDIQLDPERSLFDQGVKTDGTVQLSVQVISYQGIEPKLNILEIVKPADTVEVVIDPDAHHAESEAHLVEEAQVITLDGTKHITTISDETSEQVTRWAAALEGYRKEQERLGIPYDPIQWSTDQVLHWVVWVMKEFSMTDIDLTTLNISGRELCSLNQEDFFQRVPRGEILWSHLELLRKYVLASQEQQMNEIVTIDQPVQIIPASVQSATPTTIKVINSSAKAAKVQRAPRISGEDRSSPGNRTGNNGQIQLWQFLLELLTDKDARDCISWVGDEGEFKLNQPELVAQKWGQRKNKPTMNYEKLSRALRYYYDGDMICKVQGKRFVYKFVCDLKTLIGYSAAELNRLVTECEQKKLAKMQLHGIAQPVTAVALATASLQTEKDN
In short: as §1

ERG = target: T4, ERG (Homo sapiens, UniProt P11308 1-479)
T4 sequence: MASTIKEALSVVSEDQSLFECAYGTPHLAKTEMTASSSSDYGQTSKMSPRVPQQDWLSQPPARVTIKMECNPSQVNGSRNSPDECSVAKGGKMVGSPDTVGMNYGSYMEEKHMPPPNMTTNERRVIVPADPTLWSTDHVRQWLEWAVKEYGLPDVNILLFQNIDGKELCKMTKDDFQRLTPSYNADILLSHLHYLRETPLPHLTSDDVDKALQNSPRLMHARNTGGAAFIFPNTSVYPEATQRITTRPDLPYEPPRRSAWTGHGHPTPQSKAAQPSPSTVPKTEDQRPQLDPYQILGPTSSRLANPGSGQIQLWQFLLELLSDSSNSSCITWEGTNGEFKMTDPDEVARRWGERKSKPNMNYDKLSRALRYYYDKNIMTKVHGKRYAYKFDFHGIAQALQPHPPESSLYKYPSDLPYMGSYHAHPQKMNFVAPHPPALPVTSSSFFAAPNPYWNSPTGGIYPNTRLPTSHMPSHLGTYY
In short: as §1

ELF1 = ELF1 (Homo sapiens, UniProt P32519 1-619)
In short: as §1

EHF = target: T5, EHF (Homo sapiens, UniProt Q9NZC4 1-300)
T5 sequence: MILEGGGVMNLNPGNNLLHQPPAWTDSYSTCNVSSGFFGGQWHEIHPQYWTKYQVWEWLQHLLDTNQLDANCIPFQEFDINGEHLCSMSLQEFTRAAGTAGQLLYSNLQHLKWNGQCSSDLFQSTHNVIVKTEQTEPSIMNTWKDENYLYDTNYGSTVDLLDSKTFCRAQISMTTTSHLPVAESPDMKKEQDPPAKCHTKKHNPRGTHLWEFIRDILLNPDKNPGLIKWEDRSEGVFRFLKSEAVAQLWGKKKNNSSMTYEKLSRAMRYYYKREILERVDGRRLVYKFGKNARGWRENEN
In short: as §1

SPI1 = SPI1 (Homo sapiens, UniProt P17947 1-270)
In short: as §1

SPIB = SPIB (Homo sapiens, UniProt Q01892 1-262)
In short: as §1

ELK3 = target: T6, ELK3 (Homo sapiens, UniProt P41970 1-407)
T6 sequence: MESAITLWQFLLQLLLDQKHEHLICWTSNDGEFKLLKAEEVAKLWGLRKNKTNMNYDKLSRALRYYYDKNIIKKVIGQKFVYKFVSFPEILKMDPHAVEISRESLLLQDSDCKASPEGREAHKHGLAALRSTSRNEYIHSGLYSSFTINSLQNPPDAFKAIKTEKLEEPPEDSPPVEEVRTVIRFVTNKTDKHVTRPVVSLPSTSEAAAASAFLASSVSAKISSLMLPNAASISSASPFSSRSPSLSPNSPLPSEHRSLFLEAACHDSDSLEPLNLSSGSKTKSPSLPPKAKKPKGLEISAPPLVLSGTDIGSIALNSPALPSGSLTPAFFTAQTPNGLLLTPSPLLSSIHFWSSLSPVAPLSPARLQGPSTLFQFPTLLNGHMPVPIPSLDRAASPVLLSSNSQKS
In short: as §1

SPIB, sequence (Q01892 whole entry): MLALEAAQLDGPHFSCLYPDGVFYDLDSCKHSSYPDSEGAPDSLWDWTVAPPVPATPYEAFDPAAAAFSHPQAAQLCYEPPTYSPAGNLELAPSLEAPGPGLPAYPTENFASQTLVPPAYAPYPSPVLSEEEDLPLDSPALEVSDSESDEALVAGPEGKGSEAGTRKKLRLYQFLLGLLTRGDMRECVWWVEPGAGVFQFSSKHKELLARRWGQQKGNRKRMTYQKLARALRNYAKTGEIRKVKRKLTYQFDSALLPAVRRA
ELF1, sequence (P32519 whole entry): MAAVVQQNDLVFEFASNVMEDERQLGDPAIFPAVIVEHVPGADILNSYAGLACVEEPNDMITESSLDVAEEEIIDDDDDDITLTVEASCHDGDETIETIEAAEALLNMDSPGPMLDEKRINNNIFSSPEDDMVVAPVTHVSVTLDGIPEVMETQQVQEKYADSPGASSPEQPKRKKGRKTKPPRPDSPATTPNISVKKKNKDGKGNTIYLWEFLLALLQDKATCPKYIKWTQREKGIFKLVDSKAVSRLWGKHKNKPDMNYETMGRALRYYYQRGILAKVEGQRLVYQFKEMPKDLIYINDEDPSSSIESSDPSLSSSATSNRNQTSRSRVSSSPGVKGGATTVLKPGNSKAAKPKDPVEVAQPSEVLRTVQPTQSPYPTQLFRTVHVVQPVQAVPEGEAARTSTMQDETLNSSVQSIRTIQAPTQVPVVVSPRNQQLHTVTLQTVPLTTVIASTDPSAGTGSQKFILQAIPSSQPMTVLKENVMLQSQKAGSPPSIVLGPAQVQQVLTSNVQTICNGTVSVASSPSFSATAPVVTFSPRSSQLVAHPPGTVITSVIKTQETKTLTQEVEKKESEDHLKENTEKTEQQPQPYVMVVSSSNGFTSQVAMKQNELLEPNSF

TTAGGG
binding signal (FLI1): 1.03 fold enrichment (6-mer frequency, TF over GST control)
binding signal (ELK1): 1.14 fold enrichment (6-mer frequency, TF over GST control)
binding signal (GABPA): 1.13 fold enrichment (6-mer frequency, TF over GST control)
binding signal (ERG): 1.15 fold enrichment (6-mer frequency, TF over GST control)
binding signal (ELF1): 1.11 fold enrichment (6-mer frequency, TF over GST control)
binding signal (EHF): 1.13 fold enrichment (6-mer frequency, TF over GST control)
binding signal (SPI1): 1.25 fold enrichment (6-mer frequency, TF over GST control)
binding signal (SPIB): 1.17 fold enrichment (6-mer frequency, TF over GST control)
binding signal (ELK3): 1.07 fold enrichment (6-mer frequency, TF over GST control)

From PMC7862700, “An all-to-all approach to the identification of sequence-specific readers for epigenetic DNA modifications on cytosine”
